Assay outcomes from PubChem.
The list is not random: actives were taken first. Their share in the collection is about 3.3%.
Calb FLC – affects C. albicans growth with fluconazole | C. albicans CaCi-2 (fluconazole-resistant clinical isolate) + fluconazole, Alamar Blue growth, 48 h | 0.57% of 300,000 active | growth inhibition, % (test concentration not listed);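 active means growth inhibition above about 58% in most replicates, limit read from the data, passing the limit was not always enough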;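 further: all wells also contain fluconazole at 8 µg/ml as a sub-toxic cotreatment; 0% = median of DMSO wells and 100% = median of geldanamycin control wells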
PHOSPHO1 block – blocks human PHOSPHO1 phosphatase activity; Q8TCT1; recombinant PHOSPHO1, absorbance phosphatase assay; inhibition, % at 13.3 µM; 1.1% of 290,000 active; AID 1565; in the data active means inhibition above about 60%
Cl transport mod – KCC2 (human) Cl- transport modulation; Q9H2X9; B-score of Tl+ flux slope (higher = more flux/activation; lower = inhibition) at 10 µM; AID 1456; KCC2 cells, thallium flux FluoZin-2 fluorescence; 2.2% of 190,000 active;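 active means thallium flux slope and its plate-corrected score both differing from the plate sample mean at a set confidence after two filtering rounds, in either direction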;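 further: slope of fluorescence scaled to starting intensity during 10 to 20 s after thallium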
Efflux pump inh – antifungal efflux pump inhibition, Nile Red retention. 0.44% of 330,000 active. S. cerevisiae Candida pump triplex. inhibition, % at 10 µM;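 active means plate passing quality check with inhibition over a set limit, or well fluorescence over plate mean plus 4 SD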;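 further: Nile Red retained in pooled yeast measured as flow cytometry median fluorescence; 0% = buffer negative control and 100% = Enniatin B positive control; higher means more Nile Red kept so more efflux inhibition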
Cardio protect – protects H9c2 cardiomyocytes from peroxide injury; AID 588492; protection from H2O2 cell death, % at 20 µM; 0.63% of 360,000 active; H2O2 injury protection, ATPLite, 2 h;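 active means compounds giving at least 50% protection of heart cells from peroxide-induced death in the single-dose screen, raw or plate-pattern-corrected value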;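 further: 0% = DMSO wells with peroxide and 100% = DMSO wells without peroxide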
An asterisk follows results filed as active; . = no result shown.

SMILES	Calb FLC	PHOSPHO1 block	Cl transport mod	Efflux pump inh	Cardio protect
O=C(COc1ccc(S(=O)(=O)N2CCOCC2)cc1)N1CCN(c2ccccc2)CC1	0	68*	.	0	0
O=C(/C=C/c1cccc(Cl)c1)c1ccc([N+](=O)[O-])o1	88*	.	.	0	-31
O=C(NCc1nnnn1-c1ccc(F)c(F)c1)c1ccc(S(=O)(=O)N2CCOCC2)cc1	-3	.	.	0	-3
COc1ccccc1C(=O)C1CCCN(C(=O)c2cnn(C(C)C)c2)C1 (configuration not stated)	-6	-158	.	0	2
S=c1[nH]nc(-c2ccncc2)n1/N=C/c1cn(-c2ccccc2)nc1-c1ccccc1	3	90*	1.1	0	12
O=C(OCC(=O)N1CCN(C(=O)c2ccco2)CC1)c1ccccc1	-24	36	0.24	0	8
Cc1ccc(OCc2nnc(SCC(=O)Nc3ccc4c(c3)OCO4)n2C)cc1	-6	35	-1.3	0	-1
COC(=O)c1nn(C)c(=O)[nH]c1=O	.	.	.	.	1
COC(=O)/C(C#N)=C/c1c[nH]c2ccccc12	23	18	-1.8	0	-1
COc1ccc(NC(=O)c2ccc(COc3ccccc3Br)o2)cc1OC	6	-2	-6*	0	3
COc1ccc(/C=C/C(=O)Nc2cc(S(=O)(=O)N3CCCCC3)ccc2N2CCCCC2)cc1OC	37	5	0.2	0	-6
Cc1ccc(/C=C/C(=O)c2ccccc(=O)c2O)cc1C	99*	0	32*	0	75*
Cc1cccc(N2CC(C(=O)OCc3ccc([N+](=O)[O-])cc3)CC2=O)c1 (configuration not stated)	8	60*	-0.44	0	-2
COc1ccc(N(CC(=O)Nc2ccc(C(N)=O)cc2)S(=O)(=O)c2ccc(C)c([N+](=O)[O-])c2)cc1	2	5	-1.1	0	4
Cc1ccc(CN(C(=O)CNC(=O)c2cccs2)C(C(=O)NCC2CCCO2)c2ccccc2)cc1 (configuration not stated)	5	33	.	0	91*
Cc1ccc(-c2nn3c(C)nnc3c3ccccc23)cc1S(=O)(=O)NCCO	15	35	0.13	0	5
COc1ccc(-c2ccc3c(N)c(C(=O)c4ccc(OC)c(OC)c4)sc3n2)cc1	8	63*	1.1	0	-10
CC(C)(C)c1ccc(Cc2n[nH]c(=S)[nH]c2=O)cc1	78*	-1	.	0	-2
Cc1ccc(-n2[nH]c(C)c(C=Nc3ccc(S(=O)(=O)Nc4nccs4)cc3)c2=O)cc1	-1	4	-0.49	0	.
N#Cc1ccc(C(=O)Nc2nnc(-c3cccs3)o2)cc1	-6	32	6.7*	0	45
O=S(=O)(c1ccc(-c2n[nH]c(=S)o2)cc1)N1CCCCC1	10	-65	.	0	1
COc1ccccc1N1CCN(C(=O)c2ccc3c(=O)n(Cc4ccco4)c(=S)[nH]c3c2)CC1	3	82*	-1.7	0	6
CN(C)c1cccc2c1c(NC(=O)c1ccc(F)cc1)nn2C	-1	62*	-0.2	0	0
Cc1ccc(CNC(=O)c2sccc2-n2cccc2)cc1	-1	14	6.9*	0	19
Cc1ccc(OCC(=O)NNC(=O)C(C)Sc2ncnc3sc(C)c(C)c23)cc1 (configuration not stated)	-22	53	.	0	-3
SMILES	Calb FLC	PHOSPHO1 block	Cl transport mod	Efflux pump inh	Cardio protect
O=C(NNC(=O)c1cccs1)c1ccco1	-3	49	0.23	0	-1
O=C(Nc1cccc(Br)c1)c1ccc2c(c1)SC1=NS(=O)(=O)CCN12	.	.	.	0	-1
O=C(COC(=O)c1cccc(S(=O)(=O)N2CCCCC2)c1)NCc1cccc(Cl)c1	.	.	.	.	4
NC(=O)c1cc(-c2ccccc2)nc(N2CCOCC2)n1	-4	10	-0.25	0	3
O=C(COc1cccc2c1CCN(Cc1ccccc1F)C2=O)N1CCCCC1	4	53	0.93	0	-1
O=C(CN1CC[n+]2c(-c3cccs3)csc21)c1ccc(-c2ccccc2)cc1	3	-1	3.2*	0	-17
NS(=O)(=O)c1ccc(NC(=S)NC2CCCCCC2)cc1	-10	6	1.7	0	5
COc1cccc(/C=N/Nc2cc(N3CCOCC3)ncn2)c1O	98*	54	.	0	17
O=C(Nc1nc(-c2ccco2)cs1)c1ccccc1	31	88*	-1.7	0	13
